Inconclusive results are not listed. Unmarked numbers belong to inactive results. The source made the active and inactive calls. The call rests on the fitted dose curve; in most records, active means well fitted inhibition curve with a large enough effect; inconclusive means small, poorly fitted or top-dose-only effect; inactive means flat fitted curve, though single readings scatter.
system: UISO; experiment: qHTS assay to identify novel small-molecules to repurpose for Merkel cell carcinoma treatment (AID 1296009); conditions: MCC and control cell lines, CellTiter-Glo viability, 72 h; series mostly up to 46 µM; activity change, negative = cytotoxicity: at the top concentration; further: nearly all actives have a fitted effect of over 60% in size
Outline: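 Cells exposed to NPC (8-point) and MIPE (11-point) compound dilutions for 72 hr at 37 degree celsius; viability read by CellTiter-Glo luminescence, normalized to no-cell and DMSO in-plate controls.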
On the % scale 0 is the no-effect control and ±100 the full control effect; potency means the concentration at half of the fitted maximal effect.

| Structure (SMILES) | Potency | activity change, negative = cytotoxicity [%] |
| --- | --- | --- |
| C[C@H]1[C@@H](OC(=O)CCC(=O)O)O[C@@H]2O[C@@]3(C)CC[C@@H]4[C@H](C)CC[C@@H]1[C@@]24OO3 | 4.18 µM (active) |  |
| CC(=O)O[C@@]12CO[C@H]1C[C@H](O)[C@@]1(C)C(=O)[C@H](O)C3=C(C)[C@@H](OC(=O)C(O)[C@@H](NC(=O)OC(C)(C)C)c4ccccc4)C[C@@](O)([C@@H](OC(=O)c4ccccc4)[C@@H]21)C3(C)C (some centres not stated) |  | -62.4 |
| Cn1cc(-c2ccc3ncc(Cc4ccc5ncccc5c4)n3n2)cn1 |  | -19.6 |
| COc1ccc(C[C@@H](C)[C@@H](C)Cc2ccc(OC)c(OC)c2)cc1OC | 1.32 µM (active) |  |
| CCN(CC)CCNC(=O)c1c(C)[nH]c(C=C2C(=O)Nc3ccc(F)cc32)c1C | 6.05 µM (active) |  |
| Nc1nc(=O)n([C@H]2C[C@H](O)[C@@H](CO)O2)cc1F | 0.209 µM (active) |  |
| Cc1ccc([N+](=O)[O-])cc1S(=O)(=O)N(C)N=Cc1cnc2ccc(Br)cn12 | 0.0418 µM (active) |  |
| C[C@H](NCc1ccc(OCc2cccc(F)c2)cc1)C(N)=O | 16.6 µM (active) |  |
| O=C(Nc1cccc(Nc2ncc(Br)c(NCCc3cnc[nH]3)n2)c1)N1CCCC1 | 16.6 µM (active) |  |
| CCNC(=O)Nc1ccc(-c2nc3c(c(N4CCOC[C@H]4C)n2)CCN(C2COC2)C3)cc1 | 3.72 µM (active) |  |
| CO[C@@H]1[C@@H](O)[C@H](O)[C@@H](n2c3c(Cl)cccc3c3c4c(c5c6cccc(Cl)c6[nH]c5c32)C(=O)NC4=O)O[C@@H]1CO | 0.264 µM (active) |  |
| COc1ccc(Nc2cc(-c3cnc(N)nc3)nc(N3CCOCC3)n2)cn1 | 4.18 µM (active) |  |
| Cc1[nH]c(C=C2C(=O)Nc3ccccc32)c(C)c1CCC(=O)O | 0.469 µM (active) |  |
| CC(C(C)N1CC(=O)NC(=O)C1)N1CC(=O)NC(=O)C1 (configuration not stated) |  | -15.7 |
| CNC(=O)c1ccc(Nc2cc(Nc3ccccc3S(=O)(=O)C(C)C)c3cc[nH]c3n2)nc1 | 5.9 µM (active) |  |
| CCN(CC)Cc1ccc2cc(COC(=O)Nc3ccc(C(=O)NO)cc3)ccc2c1 | 3.72 µM (active) |  |
| C[C@@H](Cc1cc2c(c(C(N)=O)c1)N(CCCO)CC2)NCCOc1ccccc1OCC(F)(F)F |  | 0.89 |
| CCOC(=O)[C@@H](N)Cc1ccc(-c2cc(O[C@H](c3ccc(Cl)cc3-n3ccc(C)n3)C(F)(F)F)nc(N)n2)cc1 |  | -4.61 |
| CC(C)N1[N]C(=C2C=c3cc(O)ccc3=N2)c2c(N)ncnc21 | 0.833 µM (active) |  |
| CC(=O)NCC(=O)N1[C@H]2CC[C@H]1c1cc(Nc3ncc(C(F)(F)F)c(NC4CCC4)n3)ccc12 | 7.43 µM (active) |  |
| N=c1ccn2c(n1)O[C@H]1[C@@H](O)[C@@H](CO)O[C@H]12 | 0.526 µM (active) |  |
| CNC(=O)c1cccc(-c2ccc3c(N4CCOC[C@H]4C)nc(N4CCOC[C@H]4C)nc3n2)c1 | 0.166 µM (active) |  |
